We go through nine compounds from PubChem BioAssay (NCATS).

Values without a mark were called inactive. The rule behind the calls is not given here.
Potency is the fitted concentration of half-maximal effect.

The experiment has as its system HIV-1 nucleocapsid protein NCp7 (binding to TG oligonucleotide). Description: HIV Nucleocapsid (AID 346).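 Note: potency is for inhibitors that block NC binding and lower polarization.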 The note with it: HIV-1 NC / fluorescein-TGTGTGTG probe, fluorescence polarization. In short, it runs like this:
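Inhibition of nucleocapsid binding to single-stranded 5'-TGTGTGTG probe (10 nM) was measured by fluorescence polarization after 1 hr at room temperature with 100 nM protein under high-salt, zinc-containing, reducing conditions.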
(Polarisation of emitted light reports the rotation of a fluorescent probe.)
For `c1ccc(C(c2ccccc2)N2CC[C@@]3(CCCNC3)C2)cc1`, the Potency was above 20 µM. The value for `Cn1cccc1C(=O)N1CCC[C@@]2(CCN(Cc3ccc(C#N)cc3)C2)C1` was above 20 µM; that for `CN1CCN(c2ncnc3ccc(-c4ccccc4C(F)(F)F)cc23)CC1` was above 20 µM; that for `O=c1c(-c2ccc(Cl)cc2)nc2cnc(N3CCNCC3)nc2n1CCc1ccccc1` was above 20 µM. Then `Cc1ccccc1-c1nccc(NCCN2CCOCC2)n1`, with above 20 µM. Regarding `Cc1cnc(CNc2ncnc3ccc(-c4ccccc4Cl)cc23)cn1`, the Potency is above 20 µM. Then `CN1CCCC2(CCN(C(=O)c3cccn3C)CC2)C1`, with above 20 µM; and `O=C(c1ccncc1)N1CCC2(CCN(Cc3ccncc3)CC2)CC1`, with above 20 µM. Then `COc1cccc(-c2ccc3ncnc(N(C)Cc4ccco4)c3c2)c1`, with above 20 µM.
